nsP2pro primary: Primary qHTS for inhibitors of NSP2Pro chikungunya virus (CHIKV) | FRET peptide cleavage, nsP2pro, fluorescence 1 h | Potency, µM (top dose mostly 24.9 µM), hits mostly inhibitors | 31,000 compounds, 1.1% hits; calls by dose curve; further: nearly all actives have a fitted effect of over 60% in size
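FRET cleavage of 2.5 uM peptide 2 by 150 nM CHIKV protease domain at pH 8.0 (Tris, Tween 20). Compounds at 7 concentrations (up to 25 uM) preincubated 15 min. Fluorescence read after 1 h at room temperature.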
Each line names hits and unclear results; the compound was inactive in the other large screens. The entries come from a sample that favours hits as a whole.

O=C(c1ccccn1)N1C[C@@H]2C[C@H](C1)c1ccc(NS(=O)(=O)c3cccc(F)c3)c(=O)n1C2	none
COc1ccc(-c2cc(=S)ss2)cc1	nsP2pro primary 11µM
COC(=O)C1=C(C)NC(C)=C(C(=O)OCC(C)=O)C1c1ccccc1[N+](=O)[O-] (centres undefined)	nsP2pro primary 12µM
COc1cccc(NCCC2(c3ccccc3)CC(C)(C)OC(C)(C)C2)c1	none
Fc1ccc(-c2cccc(CN3CCOCC3)c2)c(Cl)c1	none
COC(=O)c1c(-c2cccs2)csc1NC(=O)c1ccc(OC)c(OC)c1	nsP2pro primary 13µM
CC(O)CC(=O)O (centres undefined)	nsP2pro primary 16µM
COC(=O)c1ccccc1C(=O)Nc1nc(-c2ccccc2)cs1	none
c1csc(CNc2ncnc3ccc(-c4ccc5c(c4)OCO5)cc23)n1	none
COc1ccc(CN(Cc2ccccc2)C(=O)c2ccccc2O)cc1	none
CC1CCC(=O)CC(SCC(O)C(=O)O)CCC(=O)O1 (centres undefined)	nsP2pro primary 11µM
COc1ccc(CC(=O)Nc2sc3c(c2C(=O)Nc2ccccc2)CCCCC3)cc1	none
Cc1c2cc(c(C(=O)O)c1C)OC1OC(C(O)C(O)C1O)C(O)C(O)C1OC(O2)C(O)C(O)C1O (centres undefined)	none
COc1cc(C)[nH]c(=O)c1CNC(=O)c1c(C)n([C@H](C)C2CCOCC2)c2ccccc12	none
CCCCc1nc2cc(/C=C/C(=O)NO)ccc2n1CCN(CC)CC	none
Cc1cc(CN2CCC23Cc2ccccc2NC3=O)no1 (centres undefined)	none
COC(=O)c1ccccc1NC(=O)Cn1c(CCC(=O)O)ccc1-c1cccs1	none
CCOC(=O)[C@H](CS)NCCN[C@@H](CS)C(=O)OCC	nsP2pro primary 11µM
O=C(O)CCc1cc(C(=O)c2ccc(OC3CCCC3)cc2O)ccc1OCc1ccc2c(=O)[nH]oc2c1	none
N#Cc1cnc(NS(=O)(=O)c2ccc(NC(=O)Cc3ccc(F)c(Cl)c3)cc2)s1	none
O=C1CCCCN1CCNc1ccc(-c2nc(-c3ccccc3F)no2)cn1	none
COc1cccc(CN[C@H]2[C@H](O)[C@H](O)C[C@@H]2c2ccc(N3CCOCC3)nc2)c1	none
N#Cc1nc(-c2cccc3ccccc23)oc1NC1COC1	none
Cc1cnc(-c2ccccc2C(C)C)nc1NCC1CCN(c2cnccn2)CC1	none
CCNC(=O)N[C@@H]1C=C[C@@H](c2c(C)nn(-c3ccc(C(F)(F)F)cc3)c2C)C1	nsP2pro primary 11µM
C[C@]12CC[C@H]3[C@@H]([C@H](O)CC4=CC(=O)CC[C@@]43C)[C@@H]1CC[C@@H]2O	none
C#CCN(Cc1cc2c(=O)[nH]c(C)nc2cc1Br)c1ccc(C(=O)NCc2cccnc2)cc1	none
COC(=O)C1=C(C)NC(C)=C(C(=O)OC(C)C)C1c1cccc2nonc12 (centres undefined)	none
CC1=C2C3OC(=O)C(C)C3(O)CCC2(C)CCC1 (centres undefined)	none
CC(O)C(C)n1ncn(-c2ccc(N3CCN(c4ccc(OCC5COC(Cn6cncn6)(c6ccc(Cl)cc6Cl)O5)cc4)CC3)cc2)c1=O (centres undefined)	none
Cc1cc(C(=O)N2CCc3ncnc(N4CCOCC4)c3CC2)n(C)n1	none
O=C(c1nc2c(o1)CCN(Cc1cccc(F)c1)CC2)N1CCOCC1	nsP2pro primary 2.8µM
C=C1CCC2C(C)(CO)C(O)CCC2(C)C1C/C=C1\C=COC1=O (centres undefined)	none
CC(=O)NCCNC(=O)C1CCCN(S(=O)(=O)c2ccccc2)CCC(=O)NCC1 (centres undefined)	none
Cc1ccc(NC(=O)Nc2cc(-c3ccccc3-c3nn[nH]n3)ccc2N(CC(C)C)CC(C)C)cc1	none
COc1cccc(-c2ccc(CNc3ccc(N4CCN(C(=O)OC(C)(C)C)CC4)cc3)o2)c1	none
CC(=O)c1cccc(NC(=O)Nc2nnc(-c3ccncc3)s2)c1	none
C=CCN1CC[C@]23c4c5ccc(O)c4O[C@H]2[C@@H](OCCOCCOCCOCCOCCOCCOCCOC)CC[C@@]3(O)[C@H]1C5	none
CSC(Cc1ccc(Cl)cc1)C(=O)Nc1ccc(Cl)cc1C(=O)O (centres undefined)	none
CCCN1Cc2ccccc2NC(=O)C12CCNC2 (centres undefined)	nsP2pro primary 13µM
O=S(=O)(Nc1ccc2ccccc2c1)c1ccc(NCc2ccc(Br)cc2O)cc1	none
COc1cc(O)c(C(CC(=O)N2CC(C)CC(C)C2)c2ccc(C)cc2)c(OC)c1 (centres undefined)	none
Cc1cc(-c2ccc(N=Nc3ccc4c(S(=O)(=O)O)cc(S(=O)(=O)O)c(N)c4c3O)c(C)c2)ccc1N=Nc1ccc2c(S(=O)(=O)O)cc(S(=O)(=O)O)c(N)c2c1O	nsP2pro primary 12µM
COCCn1nc2n(c1=O)CCC1(CC2)CCN(C(=O)CC(C)(C)C)CC1	none
CC(=O)O[C@@H]1CC[C@@]2(C)C(CC[C@]3(C)C2[C@H](O)C=C2[C@H]4[C@@H](C)[C@H](C)CC[C@]4(C)CC[C@]23C)[C@@]1(C)C(=O)O (some centres undefined)	none
COc1cccc2c1C(=O)c1c(O)c3c(c(O)c1C2=O)C[C@@](O)(C(=O)CO)C[C@@H]3O[C@H]1C[C@H](N)[C@H](OC2CCCCO2)[C@H](C)O1 (some centres undefined)	none
CCOC(=O)c1[nH]c2c(c1C)C(=S)CC(c1ccco1)C2 (centres undefined)	nsP2pro primary 13µM

Screens: PubChem BioAssay, National Center for Advancing Translational Sciences (NCATS)
